# Sampled rows, rich in hits. Any-hit rate of the full collection: about 2.2%.
# HSP90 inh – blocks HSP90-mediated luciferase refolding in reticulocyte lysate. 290,000 compounds, 0.91% hits. inhibition, % at 5.6 µM. Rabbit reticulocyte lysate, luciferase refolding luminescence, 3 h;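 active = inhibition above the screen-wide mean plus 3 SD, computed separately per campaign, cut at about 16% in these data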;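 note: 0% = DMSO wells and 100% = 60 µM geldanamycin wells; inhibitors lower the luminescence because luciferase stays unfolded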
# LGR2 inh – inhibitors of bursicon-induced Drosophila LGR2 receptor cAMP signaling. HEK293 LGR2, CRE-luciferase, bursicon-stimulated, 4 h. inhibition, % at 9.99 µM. 380,000 compounds, 0.35% hits;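 active = drop in luminescence signal, shown as inhibition above about 50% in the replicate tests, limit read from the data, passing the limit was not always enough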;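 note: agonist challenge used bursicon conditioned medium at about half maximal strength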
# TWEAK-Fn14 inh – inhibitors of TWEAK-Fn14 interaction signaling. 360,000 compounds, 2% hits. AID 1159606. TWEAK-stimulated Fn14 reporter cells, luciferase luminescence, 8 h. inhibition, % at 10 µM; in the data active = inhibition above about 50%
# TROY signal inh – inhibitors of TROY-dependent NF-kB signaling; Q293 LMP1-TROYcd NF-kB luciferase reporter, 4 h; inhibition, % at 10 µM; 360,000 compounds, 0.98% hits;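 active = compounds whose plate-normalised and pattern-corrected inhibition of the luciferase reporter signal at the single screening dose is 50% or more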
# An asterisk follows results filed as active; ? = inconclusive; . = not tested or not shown; ! = not active in a repeat.
SMILES,HSP90 inh,LGR2 inh,TWEAK-Fn14 inh,TROY signal inh
COc1ccc(-n2nnnc2C(CCc2ccccc2)N2CCC(n3c(=O)[nH]c4ccccc43)CC2)cc1 (centres undefined),.,101*,94*,72*
CC=Cc1ccc2n(c1=O)C[C@@H]1[C@@H](CO)[C@H](C(=O)N(C)C)[C@H]2N1C (mixture of isomers),.,-20,.,.
CCCCCCn1c(N)c(C(=O)NCCN2CCOCC2)c2nc3ccccc3nc21,0,.,56*,.
CCN(CC)c1ccc(/C=C/[N+](=O)[O-])cc1,7,30,-6,-5
NCCc1cc(O)c(O)cc1O,.,7,56*!,4
CCOC(=O)[C@]12Cc3cc(C)ccc3[C@H]1N(C1CCCCC1)C(=O)c1cc(OC)ccc12,.,68*,101*,54*
CC(C)CCn1c(N)c(C(=O)OCC2CCCO2)c2nc3ccccc3nc21 (centres undefined),0,.,49,60*
CC1OC(OC2CC(O)C3(CO)C4C(O)CC5(C)C(C6=CC(=O)OC6)CCC5(O)C4CCC3(O)C2)C(O)C(O)C1O (centres undefined),.,90*,92*,44
COC(=O)[C@H]1[C@H](CO)[C@H]2Cn3c(ccc(C4=CCCC4)c3=O)[C@@H]1N2CC1CCCCC1,.,-9,.,.
CC(=O)OC1C(=O)OCC23CCC4(C)OC4C2OC2CC(OC(=O)C=CC=CC(=O)OCCC1C)C3(C)C21CO1 (centres undefined),.,105*,99*,84*
CC(=O)N1[C@@H]2c3ccc(-c4cccc(C(=O)N(C)C)c4)c(=O)n3C[C@H]1[C@H](CO)[C@H]2C(=O)O,.,4,.,.
CCN1[C@@H]2c3ccc(-c4ccc(OC)cc4)c(=O)n3C[C@H]1[C@H](CO)[C@H]2C(=O)OC,.,-11,.,.
CC(=O)OC1(C)CC(C)C(=O)C(C(O)CC2CC(=O)NC(=O)C2)C1 (centres undefined),.,.,103*,86*
Cc1ccccc1CN1Cc2cnnn2-c2ccccc2C1C#N (centres undefined),.,?,96*,56*
CC1(C)N=C(c2ccccc2)[C@@H]2C(c3ccc([N+](=O)[O-])cc3)N21 (some centres undefined),-1,-6,11,53*
O=C(O)[C@@H]1[C@@H](CO)[C@@H]2Cn3c(ccc(C4=CCCCC4)c3=O)[C@H]1N2C(=O)Cc1ccccn1,.,1,.,.
O=[N+]([O-])/C=C/c1c(Cl)cccc1Cl,.,-15,52*,8
O=C(Cc1ccccc1)N1CC2(C1)[C@H](c1ccccc1)[C@H](CO)N2Cc1cccc(F)c1,.,-9,.,.
Nc1cc(Cl)c2nonc2c1[N+](=O)[O-],2,5,58*,70*
CCCCn1c(NC(=O)c2ccco2)c(C(=O)OCC)c2nc3ccccc3nc21,8,.,48,52*
COC(=O)[C@@H]1[C@@H](CO)[C@@H]2Cn3c(ccc(-c4ccncc4)c3=O)[C@H]1N2S(=O)(=O)c1ccccc1C,.,-12,.,.
CC(C)c1ccc(N=Nc2c(O)[nH]c(=O)[nH]c2=O)cc1,3,-38,-27,-54
CC1=CC2OC3CC4OC(=O)C=CC=CC(=O)OCCC(C)C(O)C(=O)OCC2(CC1O)C4(C)C31CO1 (centres undefined),.,.,96*,84*
Cc1ccnc(-n2c(C)cc(C=C3C(=O)N(C)C(=S)N(C)C3=O)c2C)c1,-2,.,87*,1
Fc1ccc(CNCCc2ccccc2F)cc1,0,-3,30,70*
SMILES,HSP90 inh,LGR2 inh,TWEAK-Fn14 inh,TROY signal inh
CCCCn1nnnc1C(CCSC)N1CCC(n2c(=O)[nH]c3ccccc32)CC1 (centres undefined),.,14,17,-5
COC(=O)[C@@H]1N[C@@H]2c3ccc(C4=CCCC4)c(=O)n3C[C@@H]2[C@H]1CO,.,-60,.,.
COC(=O)C[C@H]1CC[C@H]2NC[C@H](O)COC[C@@H]2O1,.,-22,.,.
c1ccc(P(c2ccccn2)c2ccccn2)cc1,3,3,12,59*
O=C(Cc1ccccc1)N1C[C@H]2[C@@H](c3ccccc31)[C@@H](CO)N2Cc1ccccc1,.,-13,.,.
Cc1ccccc1-c1ccc([C@H]2[C@@H](CO)N3CCCCN(C(=O)Cc4ccccn4)C[C@H]23)cc1,.,-7,.,.
COc1ccc(CCN)cc1O,.,-8,11,-13
